Assay [1] concerns the target Glucocorticoid receptor (Homo sapiens) (UniProt P04150). Kind of assay: GR-GFP Redistribution (AID 450;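 active = compounds whose dose series gives a full or clear partial fitted curve of increased nuclear translocation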; also: potency is read from the fitted curve at half-maximal effect). As to conditions: U2OS GR-GFP nuclear translocation, laser cytometry, 2 h.
Assay [2] has the same target. Kind of assay: GR-EFC Redistribution (AID 451; calls by dose curve; also: potency is read from the fitted curve at half-maximal effect). As to conditions: CHO-K1 GR-EFC translocation, beta-gal luminescence, 2 h. Summed up: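 CHO-K1 cells stably expressing nuclear-localized β-gal enzyme acceptor and GR fused C-terminally to the enzyme donor fragment; ligand-driven nuclear translocation restores β-gal by complementation. Compounds titrated up to 46 uM final, 2 h at 37 °C; luminescence read.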

Assay [3] concerns the target 3',5'-cyclic-AMP phosphodiesterase 4B (Homo sapiens) (UniProt Q07343). The experiment in a line: qHTS Assay for Inhibitors of PDE-IV (AID 607; active = well fitted activation curve with a large enough effect in the main read-out, with a control signal flat, not every such curve was filed as active; also: % of control where 0% means no effect). A digest of the protocol: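 HEK293 ACTOne cells with CNG channel (1000/well), endogenous PDE4; membrane potential dye, compounds up to 22.9 uM final. Fluorescence Ex 535/Em 590; RO 20-1724 (100 uM final) as reference.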
On the technique in general: qHTS replaces the single test concentration by a dilution series.

In assay [4] the target is Cytochrome P450 2D6 (Homo sapiens) (UniProt P10635). Kind of assay: qHTS Assay for Inhibitors and Substrates of Cytochrome P450 2D6 (AID 891). Also: potency is read from the fitted curve at half-maximal effect; nearly all actives have a fitted effect of over 60% in size. A digest of the protocol: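 Luminescent read-out of luciferin formed by 5 nM human CYP2D6 demethylating 30 uM Luciferin-ME EGE (Km level) over 60 min at room temperature after NADPH regeneration addition. Data normalized to full inhibition by 1.43 uM quinidine.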
Sequence of Cytochrome P450 2D6 (Homo sapiens) (P10635 whole entry, looked up): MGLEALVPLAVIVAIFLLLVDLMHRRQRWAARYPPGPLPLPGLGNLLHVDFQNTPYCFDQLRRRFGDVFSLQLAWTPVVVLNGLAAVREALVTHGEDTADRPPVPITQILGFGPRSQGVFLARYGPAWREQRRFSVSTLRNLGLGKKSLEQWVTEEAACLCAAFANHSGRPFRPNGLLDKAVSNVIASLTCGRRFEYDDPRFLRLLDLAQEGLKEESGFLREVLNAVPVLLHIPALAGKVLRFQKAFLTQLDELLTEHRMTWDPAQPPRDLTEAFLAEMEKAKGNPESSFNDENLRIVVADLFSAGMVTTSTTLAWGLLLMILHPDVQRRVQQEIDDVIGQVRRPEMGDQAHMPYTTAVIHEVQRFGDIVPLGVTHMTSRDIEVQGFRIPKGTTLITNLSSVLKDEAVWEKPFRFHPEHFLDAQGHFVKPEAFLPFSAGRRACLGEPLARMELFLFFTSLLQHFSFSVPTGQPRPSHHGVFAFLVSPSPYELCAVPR

Assay [5] can be described thus: qHTS Assay for Lipid Storage Modulators (AID 1519; calls by dose curve). Conditions: Drosophila S3 cells, BODIPY lipid droplet/cell ratio, laser cytometry, cells loaded with oleic acid; for activity change, negative = inhibition: at 57.5 µM (top of the series). Summed up:
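Cells seeded at 5,000 per well were treated with compounds over a concentration series and loaded with oleic acid (400 uM, as added). Lipid droplet fluorescence (488 nm excitation, 500-530 nm channel) was read by laser-scanning cytometry and normalized to 20 uM Triacsin C.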

In assay [6] the target is Ubiquitin carboxyl-terminal hydrolase 1 (Homo sapiens) (UniProt O94782). Kind of assay: Inhibitors of USP1/UAF1: Pilot qHTS (AID 504865).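 Also: rhodamine fluorescence freed from ubiquitin-rhodamine substrate followed over time; top concentration of the series differs between compounds; % is scaled to controls: 0 for no effect and ±100 for the full control effect; nearly all actives have a fitted effect of over 35% in size.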 Summed up:
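Deubiquitinase activity followed as kinetic rhodamine fluorescence release from 150 nM Ub-Rho. 1 nM USP1/UAF1 with compound, after 15 min room-temperature preincubation, in HEPES pH 7.8 buffer containing TCEP, EDTA, BSA and Tween-20.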

The target in assay [7] is DNA dC->dU-editing enzyme APOBEC-3G (Homo sapiens) (UniProt Q9HC16). Kind of assay: qHTS for inhibitors of Vif-A3G interactions: Validation (AID 588379). Also: 0% is about no effect. Summed up:
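Yellow fluorescence (Ex 488, Em 500-530) of Vif-coexpressing HeLa A3G-eYFP cells, scanned by Acumen cytometer, reports blocked A3G degradation. Cells plated at 700/well overnight at 37 deg C before compound addition, then a further overnight compound incubation at 37 deg C.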

For assay [8], the system named is Zika virus NS2B-NS3 protease. Kind of assay: Primary screen GU AMC qHTS for Zika virus inhibitors (AID 1347154).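 Also: 0% = no-inhibitor control and -100% = no-enzyme control; nearly all actives have a fitted effect of over 70% in size.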 Summed up:
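Unlinked Zika NS2B hydrophilic domain/NS3 protease domain noncovalent complex (25 nM final) in 10 mM Tris-HCl pH 8.0, 0.01% Tween 20, with AMC peptide substrate. Fluorescence (ex 340, em 450 nm) change over 15 min, room temperature; percent inhibition fitted to 4-parameter Hill equation.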

Assay [9] in a line: Primary qHTS for small molecule stabilizers of the endoplasmic reticulum resident proteome: Secreted ER Calcium Modulated Protein (SERCaMP) assay (AID 1508630). Also: % is scaled to controls: 0 for no effect and ±100 for the full control effect. Summed up: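 The SH-SY5Y reporter protocol was run at 3 concentrations up to 38.3 uM (primary) or 11 concentrations (follow-up): 16 h compound, 100 nM thapsigargin for 4 h, then extracellular luciferase luminescence.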

Assay [10] deals with Mitogen-activated protein kinase 10 (Mus musculus) (UniProt Q61831). The experiment in a line: JNK3 AlphaScreen Assay (AID 530; active = well fitted curve in either direction with a large enough effect, not every such curve was filed as active;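 also: kinase came from lysate of stimulated human HepG2 cells; signal reports phosphorylation of biotinylated GST-cJun 1-79 at Ser73 with 10 µM ATP; % is scaled to controls: 0 for no effect and ±100 for the full control effect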). A digest of the protocol: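 Biotinylated GST-cJun(1-79) served as substrate for JNK3 in HepG2 lysates stimulated with IL-1beta and TNF-alpha. ATP was 10 uM final, pH 7.6. Ser73 phosphorylation was quantified by AlphaScreen (680 nm excitation).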
(In general: In Alpha technology, singlet oxygen from a donor bead excites a nearby acceptor bead.)

For assay [11], the target named is Cytochrome P450 1A2 (Homo sapiens) (UniProt P05177). Kind of assay: p450-cyp1a2 (AID 410; calls by dose curve; also: potency is read from the fitted curve at half-maximal effect). A digest of the protocol:
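Read-out is luminescence from luciferin produced by CYP1A2 demethylation of Luciferin-ME (100uM, at Km). Detection reagent stopped the 60 min NADPH-dependent reaction; signals were normalized to 57 uM furafylline.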

A short description of assay [12]: AP1 Signaling Pathway (AID 357; active = well fitted curve in either direction with a large enough effect, not every such curve was filed as active;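 also: ME-180 reporter cells stimulated with EGF at its EC50 level; % is scaled to controls: 0 for no effect and ±100 for the full control effect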). Summed up: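 Titration-series screen for positive or negative modulators of EC50 EGF-induced signaling in ME-180 cells carrying an AP-1-driven beta-lactamase reporter. After 5 hours at 37 degrees Celsius, CCF4 460nm/530nm emission ratio gave %Activity; AC50 values derived.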
Assay [13] in a line: NFAT Signaling Pathway (AID 444; active = well fitted curve in either direction with a large enough effect, not every such curve was filed as active;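 also: carbachol stimulus at about its EC50 of 1 µM final; % is scaled to controls: 0 for no effect and ±100 for the full control effect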). As to conditions: Jurkat NFAT-bla M1, carbachol, beta-lactamase ratio, 5 h. Summed up:
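Jurkat cells carrying an NFAT-driven β-lactamase reporter and co-transfected muscarinic M1 receptor were treated with compound plus carbachol (1 uM final, an EC50 level) for 5 h at 37 °C. CCF4 loading followed for 1 h at RT; 460/530 nm ratio gave %activity.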

Assay [14] can be described thus: Stat Signaling Pathway (AID 446; active = well fitted curve in either direction with a large enough effect, not every such curve was filed as active). A digest of the protocol:
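Normalization used AC90 stimulation (300 pM IL-6) and AC90 inhibition (125 nM pan-JAK inhibitor at 40 pM IL-6). The underlying signal is SIE-driven beta-lactamase in ME-180 cells after 5 h IL-6 exposure with compound.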

In assay [15] the target is Guanine nucleotide-binding protein G(i) subunit alpha-1 (Homo sapiens) (UniProt P63096). Kind of assay: qHTS Assay for Inhibitors of RGS12 GoLoco Motif Activity (Green Fluorophore) (AID 879).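 Also: 0% = labeled peptide with Gαi1 and full inhibition = labeled peptide alone without protein; negative values mean loss of peptide binding seen as reduced polarization.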 Summed up:
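A drop in FITC polarization marked displacement of the FITC-tagged RGS12 GoLoco peptide (10 nM) from Gαi1 (50 nM). Compounds were incubated 10 min at room temperature in Tris pH 7.5 buffer containing 150 mM NaCl, 0.1 mM GDP and 0.05% NP40; unlabeled peptide titration served as control.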

The target in assay [16] is Cytochrome P450 3A4 (Homo sapiens) (UniProt P08684). The experiment in a line: qHTS Assay for Activators of Cytochrome P450 3A4 (AID 885). Also: nearly all actives have a fitted effect of over 65% in size. A digest of the protocol:
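Human CYP3A4 dealkylates Luciferin-PPXE to luciferin, which luciferase detection converts to light. Substrate was at its KM (25uM), buffer 200mM KPO4, reaction 60 min at RT.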

Assay [17] has as its target Pyruvate kinase (Leishmania mexicana) (UniProt Q27686). The experiment in a line: qHTS Validation Assay for Inhibitors of Leishmania Mexicana Pyruvate Kinase (AID 945).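 Also: 0% = DMSO only neutral control wells.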 A digest of the protocol:
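LmPYK E451W 0.2 nM; 0.5 mM PEP, 0.1 mM ADP, 7 mM MgCl2, 50 mM KCl, imidazole pH 7.2, 0.01% Tween 20, 0.05% BSA; 1 h RT; PKLight luminescence; DMSO-normalized.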

Assay [18] has as its target Alpha-galactosidase (Coffea arabica) (UniProt Q42656). Kind of assay: Counterscreen for Glucocerebrosidase Inhibitors: qHTS Assay for Coffee Bean alpha-Galactosidase at pH 4.5 (AID 957).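 Also: plate controls were enzyme alone for no effect and no enzyme for full effect.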 A digest of the protocol:
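Quantitative HTS of compounds (0.7 nM to 77 uM) against coffee bean alpha-galactosidase at pH 4.5, measuring 4-methylumbelliferone fluorescence released from 80 uM substrate.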
For orientation: The purpose of a counterscreen is to sort out artefacts and off-target activity.

The target in assay [19] is Alpha-galactosidase A (Homo sapiens) (UniProt P06280). The experiment in a line: Counterscreen for Glucocerebrosidase Inhibitors: qHTS Assay for Human alpha-Galactosidase at pH 4.5 (AID 992). Also: 0% is about no effect. A digest of the protocol: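 Steps: enzyme (2 nM final), then compound across 0.7 nM to 77 uM, then 80 uM fluorogenic galactopyranoside substrate; incubate 20 min at room temperature; quench at pH 10; measure fluorescence at 365/440 nm.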

The mark [20] stands for this setting: measured here: cell count channel max response.
Setting [21] is: measured here: lipid channel max response.

Values joined by “and” are separate entries in the source; they are usually repeats but may differ in a detail not shown here. Equal entries are not always repeated. Results filed as inconclusive are left out. Some compounds were tested as several samples or in several runs, with calls that do not always agree. Active and inactive are the calls of the source. Unless noted, calls follow the shape of the dose curve; as a rule, active = well fitted curve in the direction sought with a large enough effect; inconclusive = small, poorly fitted or top-dose-only effect, or another doubt; inactive = no such curve, though single readings can be large; an effect the other way counts as inactive or inconclusive.

Sequence of 3',5'-cyclic-AMP phosphodiesterase 4B (Homo sapiens) (Q07343 whole entry, looked up): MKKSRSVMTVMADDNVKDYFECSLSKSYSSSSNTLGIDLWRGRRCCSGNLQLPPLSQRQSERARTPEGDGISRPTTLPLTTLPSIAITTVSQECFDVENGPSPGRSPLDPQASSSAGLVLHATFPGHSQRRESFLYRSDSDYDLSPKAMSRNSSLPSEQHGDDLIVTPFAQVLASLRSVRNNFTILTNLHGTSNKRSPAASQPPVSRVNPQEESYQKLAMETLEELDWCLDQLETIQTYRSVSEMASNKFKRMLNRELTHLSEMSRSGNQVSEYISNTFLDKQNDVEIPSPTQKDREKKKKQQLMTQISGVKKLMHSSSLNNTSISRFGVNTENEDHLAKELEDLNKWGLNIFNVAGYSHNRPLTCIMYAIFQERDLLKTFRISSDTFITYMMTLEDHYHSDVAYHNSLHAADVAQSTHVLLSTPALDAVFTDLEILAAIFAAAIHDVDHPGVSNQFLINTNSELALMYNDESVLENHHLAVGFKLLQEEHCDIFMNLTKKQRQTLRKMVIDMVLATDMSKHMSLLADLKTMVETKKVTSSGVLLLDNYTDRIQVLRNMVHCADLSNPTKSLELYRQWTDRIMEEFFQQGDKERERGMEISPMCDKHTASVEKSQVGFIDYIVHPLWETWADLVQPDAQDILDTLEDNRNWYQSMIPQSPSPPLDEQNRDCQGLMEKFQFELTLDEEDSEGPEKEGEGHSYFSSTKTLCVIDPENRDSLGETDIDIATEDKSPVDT
Sequence of DNA dC->dU-editing enzyme APOBEC-3G (Homo sapiens) (Q9HC16 whole entry, looked up): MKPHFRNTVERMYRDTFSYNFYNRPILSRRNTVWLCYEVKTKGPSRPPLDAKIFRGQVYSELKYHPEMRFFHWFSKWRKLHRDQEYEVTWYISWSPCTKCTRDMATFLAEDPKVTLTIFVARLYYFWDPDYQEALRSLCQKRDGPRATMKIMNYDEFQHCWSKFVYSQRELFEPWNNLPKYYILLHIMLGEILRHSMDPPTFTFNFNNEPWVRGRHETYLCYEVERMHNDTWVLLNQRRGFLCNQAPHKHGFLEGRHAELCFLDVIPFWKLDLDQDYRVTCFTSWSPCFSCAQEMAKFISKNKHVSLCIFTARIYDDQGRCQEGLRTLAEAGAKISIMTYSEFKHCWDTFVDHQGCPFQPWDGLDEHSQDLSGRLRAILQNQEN
Sequence of Cytochrome P450 1A2 (Homo sapiens) (P05177 whole entry, looked up): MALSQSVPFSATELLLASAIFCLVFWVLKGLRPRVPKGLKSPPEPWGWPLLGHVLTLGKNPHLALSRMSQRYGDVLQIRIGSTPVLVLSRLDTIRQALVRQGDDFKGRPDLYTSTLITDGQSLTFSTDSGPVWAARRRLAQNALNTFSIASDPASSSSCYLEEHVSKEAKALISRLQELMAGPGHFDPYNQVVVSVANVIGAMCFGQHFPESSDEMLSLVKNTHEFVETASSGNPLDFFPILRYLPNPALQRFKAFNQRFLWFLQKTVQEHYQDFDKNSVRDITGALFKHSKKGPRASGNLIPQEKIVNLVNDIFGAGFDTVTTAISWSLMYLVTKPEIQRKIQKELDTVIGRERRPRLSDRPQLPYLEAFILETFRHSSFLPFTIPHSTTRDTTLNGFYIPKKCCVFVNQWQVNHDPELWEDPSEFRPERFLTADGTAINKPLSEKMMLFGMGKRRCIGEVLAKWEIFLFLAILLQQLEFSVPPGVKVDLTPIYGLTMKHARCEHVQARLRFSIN
Sequence of Glucocorticoid receptor (Homo sapiens) (P04150 whole entry, looked up, the tested form may be a part): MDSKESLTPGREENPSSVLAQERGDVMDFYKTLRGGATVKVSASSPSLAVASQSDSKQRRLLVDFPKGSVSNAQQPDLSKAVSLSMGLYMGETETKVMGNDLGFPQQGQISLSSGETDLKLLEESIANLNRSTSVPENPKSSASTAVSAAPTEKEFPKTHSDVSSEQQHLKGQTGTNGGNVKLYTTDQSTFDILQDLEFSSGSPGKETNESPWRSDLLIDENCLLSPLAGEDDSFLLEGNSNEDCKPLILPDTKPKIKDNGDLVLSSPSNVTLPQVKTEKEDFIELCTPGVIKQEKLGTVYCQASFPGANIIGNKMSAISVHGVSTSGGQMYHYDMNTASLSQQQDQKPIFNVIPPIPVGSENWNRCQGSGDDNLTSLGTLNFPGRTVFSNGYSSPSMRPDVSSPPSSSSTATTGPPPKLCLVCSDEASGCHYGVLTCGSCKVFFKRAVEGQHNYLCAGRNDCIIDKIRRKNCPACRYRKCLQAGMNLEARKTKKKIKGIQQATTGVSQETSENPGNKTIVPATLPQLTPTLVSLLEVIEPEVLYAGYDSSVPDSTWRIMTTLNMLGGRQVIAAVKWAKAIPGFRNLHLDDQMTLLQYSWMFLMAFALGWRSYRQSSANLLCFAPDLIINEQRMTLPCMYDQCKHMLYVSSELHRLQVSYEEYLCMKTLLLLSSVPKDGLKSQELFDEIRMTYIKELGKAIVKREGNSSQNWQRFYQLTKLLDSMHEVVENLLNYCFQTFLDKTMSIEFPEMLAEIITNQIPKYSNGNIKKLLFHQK
Sequence of Ubiquitin carboxyl-terminal hydrolase 1 (Homo sapiens) (O94782 whole entry, looked up): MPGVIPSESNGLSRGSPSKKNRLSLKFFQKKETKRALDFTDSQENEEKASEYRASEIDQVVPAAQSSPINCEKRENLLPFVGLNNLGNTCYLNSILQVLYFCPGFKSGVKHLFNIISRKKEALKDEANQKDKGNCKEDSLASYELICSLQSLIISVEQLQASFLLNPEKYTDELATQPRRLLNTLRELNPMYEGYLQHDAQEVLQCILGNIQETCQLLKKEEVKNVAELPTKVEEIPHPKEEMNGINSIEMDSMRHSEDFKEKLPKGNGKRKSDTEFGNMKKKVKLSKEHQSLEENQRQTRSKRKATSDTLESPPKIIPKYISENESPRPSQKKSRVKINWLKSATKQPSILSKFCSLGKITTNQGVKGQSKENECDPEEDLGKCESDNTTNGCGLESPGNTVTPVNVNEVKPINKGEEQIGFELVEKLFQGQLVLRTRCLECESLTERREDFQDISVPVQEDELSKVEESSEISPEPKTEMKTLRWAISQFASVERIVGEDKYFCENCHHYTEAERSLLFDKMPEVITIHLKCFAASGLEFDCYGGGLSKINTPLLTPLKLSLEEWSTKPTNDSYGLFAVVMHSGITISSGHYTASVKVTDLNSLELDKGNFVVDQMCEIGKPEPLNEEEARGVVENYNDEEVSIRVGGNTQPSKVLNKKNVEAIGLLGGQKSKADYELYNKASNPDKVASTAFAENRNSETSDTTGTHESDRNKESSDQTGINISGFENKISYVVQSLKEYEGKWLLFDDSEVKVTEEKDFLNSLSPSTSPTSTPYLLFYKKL
Sequence of Pyruvate kinase (Leishmania mexicana) (Q27686 2-499 E452W): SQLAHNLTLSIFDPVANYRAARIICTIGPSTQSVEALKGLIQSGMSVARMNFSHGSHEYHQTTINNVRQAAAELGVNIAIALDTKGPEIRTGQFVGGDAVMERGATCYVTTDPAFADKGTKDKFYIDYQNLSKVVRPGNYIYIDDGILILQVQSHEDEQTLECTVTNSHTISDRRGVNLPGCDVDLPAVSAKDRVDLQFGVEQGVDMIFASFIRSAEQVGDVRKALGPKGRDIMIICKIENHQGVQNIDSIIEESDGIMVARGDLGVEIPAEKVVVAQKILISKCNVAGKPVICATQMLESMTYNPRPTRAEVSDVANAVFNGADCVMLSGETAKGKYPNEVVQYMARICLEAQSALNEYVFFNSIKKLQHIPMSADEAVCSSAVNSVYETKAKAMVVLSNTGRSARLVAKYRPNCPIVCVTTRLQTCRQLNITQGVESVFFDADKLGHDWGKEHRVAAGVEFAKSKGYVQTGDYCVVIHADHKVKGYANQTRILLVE
Sequence of Guanine nucleotide-binding protein G(i) subunit alpha-1 (Homo sapiens) (P63096 whole entry, looked up): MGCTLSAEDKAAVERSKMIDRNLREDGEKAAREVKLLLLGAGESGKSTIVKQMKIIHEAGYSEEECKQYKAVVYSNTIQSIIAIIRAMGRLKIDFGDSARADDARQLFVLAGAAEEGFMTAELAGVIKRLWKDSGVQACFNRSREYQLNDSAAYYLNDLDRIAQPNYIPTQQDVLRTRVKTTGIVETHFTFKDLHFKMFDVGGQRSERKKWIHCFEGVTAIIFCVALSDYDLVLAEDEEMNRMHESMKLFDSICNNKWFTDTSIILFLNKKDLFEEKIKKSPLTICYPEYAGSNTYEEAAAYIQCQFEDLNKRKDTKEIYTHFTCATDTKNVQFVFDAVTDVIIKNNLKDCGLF
Sequence of Alpha-galactosidase (Coffea arabica) (Q42656 whole entry, looked up): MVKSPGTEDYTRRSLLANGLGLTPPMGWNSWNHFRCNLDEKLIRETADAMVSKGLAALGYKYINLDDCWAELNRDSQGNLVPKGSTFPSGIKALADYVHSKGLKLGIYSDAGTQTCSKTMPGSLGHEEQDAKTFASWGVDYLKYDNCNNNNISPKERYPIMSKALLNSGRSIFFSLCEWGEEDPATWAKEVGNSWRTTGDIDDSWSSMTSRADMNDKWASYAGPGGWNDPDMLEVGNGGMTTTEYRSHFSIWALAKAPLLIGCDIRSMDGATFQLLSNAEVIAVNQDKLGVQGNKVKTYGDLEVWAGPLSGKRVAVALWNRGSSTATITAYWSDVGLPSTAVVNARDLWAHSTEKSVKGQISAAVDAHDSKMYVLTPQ

Consider `CCCN[C@@H]1CCc2c(OC)cccc2[C@@H]1C`, for which the Potency in assay [1] is > 46 µM (inactive); in assay [2], > 46 µM (inactive); in assay [4], 251 nM (active). The Potency result in assay [3], in assay [6], in assay [7], in assay [8] and in assay [9] was “inactive” each time. In addition, the activity change, negative = inhibition in assay [5] is -0.687% (inactive). Besides, the values for the max response in [5] (setting [20]) and in assay [5] (setting [21]) were -20.9% and -24%, respectively.

As to `O=C(O)Cc1cccnc1C(=O)O`, the Potency in assay [1] and in [2] was > 46 µM (inactive) in each case. In addition, in [10], the result was inactive. Moreover, the activity change, negative = inhibition in assay [5] was 3.53% (inactive). Besides, the max response was -8.51% in assay [5] (setting [20]) and -2.88% in [5] (setting [21]). Further, the Potency result in [7], in [8] and in [9] was “inactive” throughout.

On to `O=C(O)[C@H]1[C@H]2CN[C@H](C(=O)O)[C@H]21`, for which the Potency in [11] is 31.6 µM (active); in [1], > 46 µM (inactive); in assay [2], > 46 µM (inactive). Further, in assay [10], the molecule was called inactive. For the same molecule, the Potency entry in assay [3], in assay [7], in assay [8] and in assay [9] was “inactive” throughout. Besides, in assay [5], the activity change, negative = inhibition was -5.1% (inactive). Besides, the max response in assay [5] (setting [20]) was -11.8%; in assay [5] (setting [21]), -16.1%.

With `COC(=O)N1CCN(C(=O)Cc2ccc(Cl)c(Cl)c2)[C@H](CN2CCCC2)C1`, the result in assay [12], in [14], in assay [15], in assay [17], in assay [18] and in assay [19] was inactive. The Potency result in assay [11], in assay [3], in assay [16], in [7], in assay [8] and in [9] was “inactive” throughout. In addition, in assay [13] (at 38 µM (top of the series)), the activity change, negative = inhibition was -16% (inactive). For the same molecule, the Potency in assay [1] is > 46 µM (inactive) and 1.28 µM (active); in [2], > 46 µM (inactive).

`CC(C)NC[C@H](O)c1ccc(N)c(C#N)c1`: the Potency in assay [1] and in [2] was > 46 µM (inactive) in each case. For the same molecule, in assay [5], the activity change, negative = inhibition is 11.2% (inactive). In addition, the max response was determined as 17.3% in [5] (setting [20]) and 26.1% in [5] (setting [21]). Further, the Potency entry in [6], in [7], in [8] and in assay [9] was “inactive” throughout.

Take `CCCN(CCC)[C@@H]1CCc2c(OC)cccc2[C@@H]1C`: the Potency in assay [11] is 31.6 µM (active); in assay [2] it was > 46 µM (inactive). For the same molecule, in assay [5], the activity change, negative = inhibition was -0.226% (inactive). The values for the max response in assay [5] (setting [20]) and in assay [5] (setting [21]) were 8.03% and 12.1%, respectively. The Potency entry in assay [7], in [8] and in [9] was “inactive” throughout.

Consider `CCOC(=O)c1cc2c(cn1)[nH]c1ccccc12`, for which the call in assay [12] and in assay [14] was inactive. For the same molecule, the activity change, negative = inhibition in [13] (at 17.2 µM (top of the series)) was 26.1% (inactive). The Potency in assay [1] is > 20.6 µM (inactive). Further, the Potency entry in [8] and in [9] was “inactive” throughout.

With `CCOC(OCC)P(=O)(O)CCCN`, the Potency in assay [1] and in [2] was > 46 µM (inactive) in each case. In addition, the outcome in assay [10] was inactive. The Potency entry in assay [7], in assay [8] and in [9] was “inactive” each time.

For `CN[C@@H]1C[C@H](c2ccc(Cl)c(Cl)c2)c2ccccc21`, the Potency in assay [2] was > 46 µM (inactive). The Potency entry in [7], in assay [8] and in [9] was “inactive” in each case.

With `CC(C)(Cc1c[nH]c2ccc(Cl)cc12)NCCOc1ccccc1OCC1CC1`, the Potency in assay [1] and in assay [2] was > 46 µM (inactive) in each case. For the same molecule, the result in [10] was inactive. The Potency entry in [7], in assay [8] and in assay [9] was “inactive” throughout.

These data come from PubChem BioAssay (NCATS).
